Compound activity as filed in PubChem.
The entries come from a sample that favours hits as a whole.
ROC1-CUL1 inh = inhibitors of human ROC1-CUL1 ubiquitin ligase activity | E3 ubiquitin-protein ligase RBX1 (Homo sapiens) + Cullin-1 (Homo sapiens), P62877+Q13616 | in vitro K48 di-Ub FRET, acceptor:donor ratio, 45 min | inhibition, % at 10 µM | 0.6% of 140,000 active; in the data active means inhibition above about 25%
Target sequence (P62877 whole entry, looked up): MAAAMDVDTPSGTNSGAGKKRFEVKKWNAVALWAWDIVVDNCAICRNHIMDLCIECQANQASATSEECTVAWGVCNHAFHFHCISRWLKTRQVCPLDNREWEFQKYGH
Target sequence (Q13616 whole entry, looked up): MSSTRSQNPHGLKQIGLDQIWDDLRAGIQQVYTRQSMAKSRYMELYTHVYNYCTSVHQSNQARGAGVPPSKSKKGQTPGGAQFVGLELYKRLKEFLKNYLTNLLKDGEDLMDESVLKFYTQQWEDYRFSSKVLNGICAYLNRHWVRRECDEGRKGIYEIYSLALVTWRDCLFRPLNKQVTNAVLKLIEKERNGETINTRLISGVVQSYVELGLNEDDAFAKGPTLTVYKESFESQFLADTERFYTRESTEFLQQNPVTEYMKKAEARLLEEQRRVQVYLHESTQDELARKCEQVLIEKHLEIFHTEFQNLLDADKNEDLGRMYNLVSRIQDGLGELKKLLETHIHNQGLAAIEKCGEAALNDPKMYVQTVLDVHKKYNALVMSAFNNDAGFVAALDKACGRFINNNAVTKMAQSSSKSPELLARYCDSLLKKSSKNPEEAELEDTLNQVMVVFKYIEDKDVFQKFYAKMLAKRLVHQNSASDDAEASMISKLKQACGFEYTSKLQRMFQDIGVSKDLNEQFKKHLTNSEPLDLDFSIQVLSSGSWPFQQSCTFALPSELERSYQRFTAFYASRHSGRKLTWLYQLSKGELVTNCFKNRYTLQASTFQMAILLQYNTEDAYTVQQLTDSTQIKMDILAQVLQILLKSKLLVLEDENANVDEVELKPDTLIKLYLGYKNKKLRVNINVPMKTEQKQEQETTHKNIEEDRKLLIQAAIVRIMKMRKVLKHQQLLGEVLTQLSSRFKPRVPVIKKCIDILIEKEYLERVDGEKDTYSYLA
The depositor's hits bear a star.

SMILES	ROC1-CUL1 inh
COc1ccc(/C=C2\SC(=Nc3cccc(Cl)c3C)NC2=O)c(OC)c1	-0.7
COc1ccc(C2C3=C(N=c4s/c(=C/c5cccc(OC)c5O)c(=O)n42)c2ccccc2CC3)cc1 (configuration not stated)	-8.8
COc1ccc(S(=O)(=O)Nc2cc(Sc3ncn[nH]3)c(O)c3ccccc23)cc1	96.8*
COc1ccc(C(=O)N2CCC(N3CCCC(C(=O)NC4CC4)C3)CC2)o1 (configuration not stated)	-0.6
CCC(C)Oc1ccccc1/C=C1/SC(=O)N(CC(=O)N2CCCCC2)C1=O (configuration not stated)	5.6
Cc1ccc(S(=O)(=O)Nc2cc(Sc3nc4ccccc4s3)c(O)c3ccccc23)cc1	9.6
COc1cc(CNC(C)(C)C)ccc1OCC(O)CN1CCCC1 (configuration not stated)	99.2*
COc1cc(CN2CCC(CCC(=O)N3CCOCC3)CC2)cc(Cl)c1OC	5.1
O=C(Nc1ccc(Br)c2cccnc12)c1cc(F)c(F)cc1Cl	4.1
O=C(O)c1cccc(N2C(=O)/C(=C/c3ccc4c(c3)OCO4)SC2=S)c1	-1.6
CCOC(=O)c1[nH]nc(C(=O)c2ccccc2)c1-c1ccccc1Cl	-9.2
Cc1cccc(C(=O)N2CCC(N3CCCC(C(=O)NC4CC4)C3)CC2)c1 (configuration not stated)	11.4
CCOC(=O)c1cccc(-n2c(C)cc(C=C3C(=O)N(C)C(=O)N(C)C3=O)c2C)c1	4.4
Nc1nc2cc(N)c(N)cc2s1	93.2*
O=[N+]([O-])c1ccc(S(=O)(=O)c2cccc(C(F)(F)F)c2)nc1	9.0
C=CCn1nnc(NC(=O)c2ccc(CC)cc2)n1	-5.8
COC12C=CC(CC1)C1C(=O)c3c(OC(=O)OCc4ccccc4)ccc(O)c3C(=O)C12 (configuration not stated)	26.8*
CN1C(=O)C(c2cccc(Cl)c2)C(=O)c2ccccc21 (configuration not stated)	-13.1
Cc1cccc(-c2n[nH]c(=S)n2-c2ccccc2)c1	1.7
O=C1c2ccccc2-c2nc3ccc(Cl)cc3nc21	-1.5
CCOC(=O)NC(=O)c1cc2cc(Br)ccc2oc1=O	-0.4
CCC(C)CC(=O)Nc1nc2c(s1)C(=O)CC(C(=O)N1CCCC1)C2 (configuration not stated)	5.0
COc1cccc(S(=O)(=O)Nc2ccc(C(=O)N3CCc4cc(OC)c(OC)cc4C3)cc2)c1	10.3
O=C(O)c1ccc(C2Nc3ccccc3-c3nnc(SCc4ccc(Cl)cc4)nc3O2)cc1 (configuration not stated)	25.7*
Cc1ccc(N2C(=O)/C(=C/c3cccn3-c3ccc(N(C)C)cc3)C(=O)NC2=S)cc1C	34.7*
SMILES	ROC1-CUL1 inh
CCc1ccc(N2C(=O)/C(=C/c3cccn3C(C)(C)C)C(=O)NC2=S)cc1	0.8
COC(=O)c1cc(NC(=O)CSc2nnc(Cc3ccccc3)o2)ccc1Cl	10.6
Cc1ccc(N2NC(=O)/C(=C/c3ccccc3OCc3ccccc3)C2=O)cc1Cl	8.2
COC(=O)c1ccccc1NC(=O)c1nc2nc(-c3ccc(Cl)cc3)cc(C(F)(F)F)n2n1	-2.6
CCC1CCC(NC(=O)Nc2ccc3c(c2)OCO3)CC1 (configuration not stated)	13.3
O=C1S/C(=C\c2cc(Br)cc(Cl)c2O)C(=O)N1Cc1ccc(F)cc1	39.9*
CCC(C)c1ccccc1NC(=O)Nc1ccc(Cl)cc1 (configuration not stated)	-3.1
Cc1ccc(NC(=O)/C=C/c2ccc(C)o2)c(C)c1	0.1
CC1=NN(c2ccccc2)C(=O)/C1=C/c1ccc(OCCCOc2ccccc2)cc1	-9.9
COc1cccc(COc2ccccc2C2Nc3ccc(I)cc3C(=O)N2NC(=O)c2ccc3c(c2)OCO3)c1 (configuration not stated)	-5.1
O=C(c1c(O)cc(O)cc1O)C1Cc2cc3c(cc21)OCO3 (configuration not stated)	6.6
N=C1CC(=O)NC(SCC(=O)O)=N1	8.6
O=C(O)c1nn(-c2ccccc2)c(-c2ccccc2)c1C(=O)c1ccccc1	-5.1
c1ccc(C[n+]2cccc3c2CCCC3)nc1	44.9*
O=C(N/N=C/c1cccc(Cl)c1Cl)c1ccc(Br)cc1	-0.2
CCOc1ccccc1NC(=O)NC(=O)C(F)(F)F	4.6
O=C1CC(=O)c2sc3nc(-c4cccs4)cc(-c4ccc(F)cc4)c3c2N1	26.1*
CCCCOc1ccccc1NC(=O)COc1ccc(Cl)cc1C	-1.1
FC(F)(F)c1ccc2nc(-c3ccc(Br)cc3)cn2c1	-1.6
Cc1occc1C(=O)Nc1cnn(CC(=O)N2CCc3c([nH]c4ccccc34)C2C(C)C)c1 (configuration not stated)	4.1
c1ccc(-c2cc3ccccn3c3cccc2-3)cc1	93.1*
O=C(Nc1ccc2nc(SCC(=O)N3CCOCC3)sc2c1)c1cccc(Br)c1	26.9*
CCOc1cccc(C2C3=C(CC(C)=NC3=O)OC(=N)C2C#N)c1OCC (configuration not stated)	9.7
O=C1c2ccccc2C(=O)N1CCOC(c1ccc(F)cc1)c1ccc(Cl)cc1 (configuration not stated)	9.7
COc1ccc(/C=C(\C)c2ccc(OC)cc2)cc1	-5.6
SMILES	ROC1-CUL1 inh
O=C(NCCC1COc2ccccc2O1)c1ccc(N2CCOCC2)nc1 (configuration not stated)	-7.3
Cc1ccc2c(c1)CN(C)c1ccc(C)cc1CN2	5.3
COCCNC(=O)c1ccc(CN2CCCCC2)cc1	-1.0
Cc1ccc(N=C2C(=Nc3ccc(C)cc3)N(c3ccc(C)cc3)C(=S)N2c2ccc(C)cc2)cc1	-3.5
CCC(O)c1nc2ccccc2n1CC(=O)N1CCCCC1 (configuration not stated)	-0.9
CC(C)CC(=O)NC(=S)Nc1ccc(C(N)=O)cc1	-4.9
CC(C)(C)c1cc(/C=C2\N=C(SCc3ccccc3Cl)SC2=O)cc(C(C)(C)C)c1O	4.8
O=C(c1ccc(Cl)cc1)n1cccn1	8.6
O=C(NCCC1=CCCCC1)c1ccccc1Cl	1.1
Cc1c(Cl)cccc1N1CCN(S(=O)(=O)N2CCCC2)CC1	-1.5
O=C(/C=C/c1cccnc1)c1ccc(F)cc1	49.1*
COc1ccc(C(=O)Oc2c(Sc3ccc(C)cc3)c(C)nn2C(C)(C)C)cc1OC	-8.0
O=C(OCc1ccc(Br)cc1)c1ccc(Cl)cc1Cl	-1.3
CN1C(=O)/C(=C/c2cccn2C(C)(C)C)C(=O)NC1=S	86.8*
O=C(Nc1ccccc1Oc1c(F)c(F)c(Oc2ccccc2NC(=O)c2cccs2)c(F)c1F)c1cccs1	-1.3
CCOc1ccc(S(=O)(=O)N2CCN(C)CC2)cc1C(C)(C)C	-5.9
CCOC(=O)c1c(NC(=O)c2c(F)cccc2F)sc(C)c1-c1cccc(Cl)c1	1.5
O=C1C(=Nc2ccc(Cl)c(Cl)c2)CC(=NS(=O)(=O)c2ccc(Cl)cc2)c2ccccc21	-14.5
CCC(=O)Nc1cccc(C(C)=O)c1	-5.3
Cc1ccc(CN2C(=O)S/C(=C\c3ccc(-c4ccc(C(=O)O)c(Cl)c4)o3)C2=O)cc1	69.4*
COc1cc(/C=C2/C(=O)N(c3ccc(Cl)c(Cl)c3)N=C2C)ccc1OCc1ccccc1	-0.5
O=C(/C=C/c1cccnc1)c1ccc2c(c1)OCCO2	71.3*
O=C1S/C(=C/C=C\c2ccccc2)C(=O)N1Cc1cc2c(cc1Cl)OCO2	-2.1
COc1cccc2c(=O)cc(-c3ccc4c(c3)OCO4)n(C)c12	3.6
Cc1ccc(-c2nnc(SCC(=O)N(C3CCCCC3)C3CCCCC3)n2N)cc1	-6.5
O=C1N=C(c2ccccc2)N(c2ccccc2)C(=O)C1C(=O)c1ccc(Cl)cc1 (configuration not stated)	-7.0
Cn1c(=Nc2ccccc2)ssc1=Nc1ccccc1	9.8
